HepG2 tox – qHTS for Inhibitors of TGF-b: Cytotox Counterscreen; HepG2 CAGA-GFP viability, ATP luminescence, 18 h; Potency, µM (top dose mostly 46.1 µM), for the others: at the top dose activity change, negative = cytotoxicity, actives largely listed as cytotoxic; actives 0.76% (n = 410,000); note: potency is the fitted concentration of half-maximal effect
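CellTiter-Glo luminescence gave cytotoxicity after 18 hours at 37 degrees C. The cells were HepG2 CAGA-GFP in 1% FBS DMEM, stimulated with 500 pg/mL TGF-beta after compound addition. %Activity was normalised to no-cell wells (complete cell-killing) and DMSO (no toxicity), and curves were fitted and classified.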
IL1B secr inh – qHTS for Inhibitors of Inflammasome Signaling: IL-1-beta AlphaLISA Primary Screen; activity change, % at 57.5 µM; actives 4.7% (n = 360,000); AID 743279, 2014; THP-1 LPS/ATP IL-1B secretion, AlphaLISA, 16 h; active compounds read low; in the data active = activity change below about -50%; inconclusive = mostly about -30% to -49%; note: % is set by controls: 0 for no effect and ±100 for the full control effect
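THP-1 cells pretreated 1 hr with compounds (up to 57.5 uM final), then stimulated with LPS (250 ng/mL final) plus ATP (1.25 mM final); secreted IL-1B measured by AlphaLISA after 16 hr, decreased signal indicating inhibition.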
HT1080 IDH1KD tx – qHTS for induction of synthetic lethality in tumor cells producing 2HG: qHTS for the HT-1080-IDH1KD cell line | actives 2% (n = 360,000) | Potency, µM (series often up to 46.1 µM), without a hit: top-dose activity, negative = toxicity, usual class: cytotoxic | HT-1080 IDH1 knockdown viability, ATP luminescence, 48 h;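 note: potency is the fitted concentration of half-maximal effect; 0% = DMSO wells and -100% = cell-free medium wells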
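Viability of IDH1-knockdown HT-1080 fibrosarcoma cells was assessed by CellTiter-Glo after 48 h at 37 °C with titrated compound; concentration-effect curves were classified by fit quality and response size.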
Giardia killer – Small Molecules that selectively kill Giardia lamblia: qHTS; Giardia lamblia trophozoite viability; AID 540267, 2011; activity change, % at 7.66 µM, hits read low; actives 0.15% (n = 340,000); in the data active = activity change below about -80%; inconclusive = between about -30% and that limit;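 note: parasites exposed to compound for two days anaerobically before the ATP read; % is set by controls: 0 for no effect and ±100 for the full control effect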
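Trophozoites 100 cells/well + cpd; 48 hrs, 37 deg C, anaerobic. ATPLite 1-Step added, 15-30 min RT, luminescence read (ATP-based viability).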
TGFb SMAD3 inh – qHTS for Inhibitors of TGF-b. HepG2 CAGA-GFP TGF-b/SMAD3 reporter, GFP fluorescence, 18 h; TGF-beta stimulated, 500 pg/mL final. Potency, µM (top dose mostly 46.1 µM), for the others: at the top dose activity, negative = inhibition, hits mostly inhibitors. actives 1.2% (n = 410,000); note: potency is the fitted concentration of half-maximal effect; % is set by controls: 0 for no effect and ±100 for the full control effect; nearly all actives have a fitted effect of over 65% in size
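TGF-beta reporter screen: HEPG2 CAGA-GFP, 1% FBS, 500 pg/mL TGF-beta final, 18 h; per-cell GFP summed per well; curves fitted and categorized by class.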
HT1080-NT tox – qHTS for induction of synthetic lethality in tumor cells producing 2HG: qHTS for the HT-1080-NT fibrosarcoma cell line | Potency, µM (series often up to 46.1 µM), inactives show at the highest dose activity, negative = less viability, hits mostly cytotoxic | actives 1.6% (n = 360,000) | HT-1080-NT fibrosarcoma viability, CellTiter-Glo ATP luminescence, 48 h;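 note: NT is the 2HG producing partner of a matched IDH1 knockdown line; potency is the fitted concentration of half-maximal effect; 0% = DMSO-treated cells and -100% = media-only wells without cells; nearly all actives have a fitted effect of over 55% in size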
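Read-out is CellTiter-Glo luminescence after 10 minutes at room temperature, following 48 hours' compound treatment of HT-1080-NT cells (750 cells/well, RPMI, 5% FBS, 37 degrees C).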
* = called active by the depositor; ? = inconclusive; · = no result given. Most compounds without a hit are left out; they make up all but 6.5% or so of the library. Unless noted, calls come from the whole dose curve; as a rule, active = well fitted curve in the direction sought with a large enough effect; inconclusive = small, poorly fitted or top-dose-only effect, or another doubt; inactive = no such curve, though single readings can be large; an effect the other way counts as inactive or inconclusive.

SMILES	HepG2 tox	IL1B secr inh	HT1080 IDH1KD tx	Giardia killer	TGFb SMAD3 inh	HT1080-NT tox
CC(=O)N1CCc2c(sc3nc(SCC(C)C)n(-c4ccc(C)c(Cl)c4)c(=O)c23)C1	11µM*	·	·	·	?	·
CCOc1ccc(/C=N/NC(=O)c2c(C)n(C)c3ccc(OC)cc23)cc1	27%	27	?	4	?	?
O=C(CC(C(=O)O)P(=O)(c1ccccc1)c1ccccc1)c1ccc(Br)cc1 (stereo unspecified)	1%	42	0%	-18	-14%	6%
CC(O)CN=c1cc(-c2ccccc2)oc2ccc(Cl)cc12 (stereo unspecified)	-49%	-72*	?	2	?	?
Cc1ccc(CNC(=O)c2cc3c(s2)-c2ccc(Cl)cc2SC3)cc1	0%	·	·	·	-4%	·
CCCC[n+]1ccn(C2=C([O-])c3ccccc3C(=O)/C2=N\S(=O)(=O)c2ccccc2)c1	11µM*	38	16µM*	-20	8.9µM*	11µM*
CCOc1ccc(C(=O)C[n+]2ccc(C(=O)NCc3ccccc3)cc2)cc1	-7%	?	0%	-12	3%	-18%
CN(C)c1ccc(C(c2nnnn2C(C)(C)C)N2CCN(C(=O)c3ccco3)CC2)cc1 (stereo unspecified)	11%	-4	23%	-29	28%	17%
C=CC(=O)Nc1ccc(N(C)c2ccnc(Nc3ccc(N4CCN(C)CC4)cc3)n2)cc1	-3%	-77*	-22%	-5	?	-28%
COc1cccc(NC(=O)C(=O)NCCc2ccc(F)cc2)c1	20µM*	-9	17%	-26	-10%	7%
Cc1ccc(-n2nnnc2Sc2nc([N+](=O)[O-])nn2C)c(C)c1	-9%	?	-14%	?	?	-23%
Cc1ccccc1S(=O)(=O)NC(=O)C1(C)CCN1C(=O)CCc1cccs1 (stereo unspecified)	2%	13	7%	·	17%	?
Cc1nn(C)c(C)c1S(=O)(=O)NC1CCCC1	-5%	6	3%	-2	7%	6%
OC[C@@H]1CN(Cc2cccnc2)C[C@H](n2cnc3c(N4CCN(c5ccccc5)CC4)ncnc32)O1	-7%	-79*	0%	·	1%	4%
CC(C)c1ccc(CNC(=O)CCc2ccccc2)cc1	16%	19	1%	11	2%	-5%
CCOC(=O)C1=CN(Cc2ccco2)S(=O)(=O)NC1c1ccc(C(F)(F)F)cc1 (stereo unspecified)	-25%	14	-1%	10	-9%	8%
COc1ccc(CNC(=O)C(NC(C)=O)C(=O)Nc2ccc(OC)cc2)cc1 (stereo unspecified)	5%	-8	6%	1	6%	3%
O=C(Nc1nc(-c2ccc(Cl)s2)cs1)c1cccs1	-42%	-84*	?	-4	?	?
COc1ccc(C(C(=O)NC2CCCCC2)N(C(=O)CCl)c2ccc(OC)cc2)cc1 (stereo unspecified)	-23%	-90*	1.2µM*	-11	?	1.6µM*
Cc1cc(C(=O)N2CCC(Cc3ccccc3)CC2)c(C)o1	-11%	-87*	0%	-5	0%	-1%
Cc1ccc(C)c(N2CCN(C(=O)CCc3c(C)nn(-c4ccc(N5CCCC5)nn4)c3C)CC2)c1	-36%	·	·	·	13µM*	·
Cc1ccc2nsnc2c1NC(=O)c1ccc(-c2cc(Cl)ccc2Cl)o1	-56%	-2	-27%	-5	?	16µM*
CCOC(=O)c1c(C)[nH]c(C)c1C(=O)COC(=O)c1cc2ccccc2cc1O	-22%	-67*	?	20	?	-5%
COc1ccnc(CSC(N)=Nc2ccc(F)cc2)c1	-29%	-99*	11%	-5	-19%	14%
N=C(c1cccc([N+](=O)[O-])c1)N1CCCCCC1	-3%	2	7%	17	-21%	8%
SMILES	HepG2 tox	IL1B secr inh	HT1080 IDH1KD tx	Giardia killer	TGFb SMAD3 inh	HT1080-NT tox
CCSc1nc(-c2ccccc2)nc(C(Cl)Cl)n1	7.1µM*	-24	?	22	5.6µM*	?
COc1ccccc1N(CC(O)COc1ccc(C)cc1)S(=O)(=O)c1ccccc1 (stereo unspecified)	2%	-93*	-2%	-9	?	4%
CCN(c1ccccc1)S(=O)(=O)c1cccc(C(=O)NCc2cccnc2)c1	-12%	13	-10%	-8	-4%	-1%
CC1(C)CC(=O)C=C(NC2CCCCC2)C1	18%	8	12%	-9	7%	7%
O=C(Nc1cccc(S(=O)(=O)N2CCCCC2)c1)c1c2c(nc3ccccc13)CCN(Cc1ccccc1)C2	-5%	-1	-21%	1	?	-20%
N#Cc1ncc(-c2ccc3c(c2)OCCOCCOCCOCCO3)nc1C#N	-15%	-103*	12%	4	?	11%
COc1ccccc1Nc1nc(N)nc(CSc2nncn2C)n1	-7%	0	0%	-1	12%	-2%
CC(=O)Cc1nsc(NC(=O)c2ccc(-c3cc(Cl)ccc3Cl)o2)n1	-11%	2	23µM*	3	-7%	21µM*
C[C@@H]1CN([C@@H](C)CO)C(=O)c2cc(NC(=O)CCC(F)(F)F)ccc2O[C@H]1CN(C)Cc1ccc(Cl)c(Cl)c1	-85%	?	23µM*	?	13µM*	?
CCCC1SCC(C)(C)NC1=O (stereo unspecified)	-17%	16	7%	-5	0%	13%
c1ccc(COc2ncnc3c2ncn3CCCN2CCN(Cc3cccc4ccccc34)CC2)cc1	-116%	-4	?	·	?	16µM*
